According to PubChem BioAssay AID1671190 (National Center for Advancing Translational Sciences (NCATS), 2021):
Screen size: about 580,000 compounds; about 6,100 (1.1%) were called active. About 15% were inconclusive and are not listed. The entries come from a sample that favours actives as a whole. Values without a mark were called inactive. Calls follow the shape of the dose curve; as a rule, active = well fitted inhibition curve with a large enough effect; inconclusive = small, poorly fitted or top-dose-only effect, or another doubt; inactive = no such curve, though single readings can be large or run the other way.

Target: Polyunsaturated fatty acid lipoxygenase ALOX12 (Homo sapiens) (UniProt P18054)
Assay: Primary qHTS assay for inhibitors of human arachidonate 12S-lipoxygenase (ALOX12): Round 2
Details: purified 12hLO, xylenol orange hydroperoxide absorbance; series mostly up to 108 µM; activity change, negative = inhibition: at the top concentration
Outline: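 Purified human 12hLO at 150 nM in 25 mM Hepes, 0.01% Triton X-100, pH 7.0, preincubated 15 min at room temperature with compound. Reaction started with 40 uM arachidonic acid, 30 min at room temperature. Hydroperoxide measured by Fe-xylenol orange, 573/405 nm absorbance ratio.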
% is scaled to controls: 0 for no effect and ±100 for the full control effect; potency is read from the fitted curve at half-maximal effect.

Polyunsaturated fatty acid lipoxygenase ALOX12 (Homo sapiens), sequence (P18054 whole entry, looked up): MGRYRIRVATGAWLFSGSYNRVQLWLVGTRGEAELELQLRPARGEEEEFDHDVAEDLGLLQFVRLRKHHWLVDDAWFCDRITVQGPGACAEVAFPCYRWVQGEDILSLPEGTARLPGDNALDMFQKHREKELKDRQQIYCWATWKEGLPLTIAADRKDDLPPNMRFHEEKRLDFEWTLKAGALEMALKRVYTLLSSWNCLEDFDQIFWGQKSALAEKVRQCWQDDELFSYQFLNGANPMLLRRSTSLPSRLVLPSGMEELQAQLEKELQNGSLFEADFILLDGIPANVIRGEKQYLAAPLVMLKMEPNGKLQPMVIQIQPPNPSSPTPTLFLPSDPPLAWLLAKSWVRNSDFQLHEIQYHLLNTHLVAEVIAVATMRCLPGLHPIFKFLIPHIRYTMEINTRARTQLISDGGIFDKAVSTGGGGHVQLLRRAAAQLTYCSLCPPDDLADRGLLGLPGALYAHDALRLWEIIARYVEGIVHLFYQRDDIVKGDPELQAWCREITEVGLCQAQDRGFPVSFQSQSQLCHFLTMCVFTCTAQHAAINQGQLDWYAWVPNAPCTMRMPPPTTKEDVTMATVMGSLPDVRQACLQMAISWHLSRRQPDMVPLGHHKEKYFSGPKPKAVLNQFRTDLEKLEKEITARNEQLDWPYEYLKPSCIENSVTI

| SMILES | activity change, negative = inhibition | Potency |
| --- | --- | --- |
| O=C(O)COc1ccc(-c2nccc3c2C(=O)N(Cc2c[nH]c4ccccc24)CC(COc2ccc(F)c(F)c2)O3)cc1 (stereo unspecified) | 6.07% | – |
| CCOc1ccc(CNC(=O)c2cc(-c3ccc(Cl)s3)nc3ccccc23)cc1 | 3.09% | – |
| CCOc1ccc(C(=O)N(CCN(C)C)CC(=O)OC(C)(C)C)cc1 | -10.9% | – |
| CC(C)CNC(=S)NC(=O)c1ccc(Cl)cc1 | – | 8.91 µM (active) |
| COc1ccccc1CNC(=O)c1cc(-c2cc(Cl)ccc2C)n[nH]1 | 4.1% | – |
| CCOC(=O)N1CCN(Cc2nc3c(c(=O)[nH]c(=O)n3C)n2Cc2ccc(F)cc2)CC1 | -2.99% | – |
| CN(C)C[C@@H]1CN(C)C[C@H]1NS(=O)(=O)c1cccc(C(F)(F)F)c1 | 48.1% | – |
| COc1ccc2c(c1)CCc1c-2n[nH]c1C(=O)N1CCC(c2noc(COc3ccc(C)cc3)n2)CC1 | 28.6% | – |
| CCOC(=O)CSc1nnc(CNC(=O)c2cccs2)n1-c1ccccc1 | 15.4% | – |
| O=C(CCc1ncc(-c2ccccc2)o1)Nc1nc2ccccc2s1 | -24.4% | – |
| CCCCCCCOc1ccc(C(=O)Oc2cncc(Cl)c2)cc1 | 11.3% | – |
| O=C(NNC1CC(=O)N(c2cccc(Cl)c2)C1=O)c1cccnc1 (stereo unspecified) | 6.21% | – |
| Cc1ccc(-c2nnc3c4ccccc4c(C)nn23)cc1NC(=O)c1cccc(Br)c1 | 0% | – |
| CC(=O)c1sc(N2C(=O)c3oc4ccccc4c(=O)c3C2c2ccc(C)cc2)nc1C (stereo unspecified) | 15.6% | – |
| COC(=O)CC(NC(=O)c1nn(C)c(=O)c2ccccc12)c1ccc(F)cc1 (stereo unspecified) | -8.65% | – |
| COc1ccc(CCNc2ncnc3c2cnn3-c2ccc(C)cc2)cc1 | – | 28.2 µM (active) |
| CCOc1ccc(N2CC(NC(=O)CC(C)(C)C)CC2=O)cc1 (stereo unspecified) | -1.73% | – |
| Cn1c(SCC(=O)N2CCc3ccccc32)nnc1-c1ccc(F)cc1 | -7.62% | – |
| O=C(COC(=O)c1cccc(NS(=O)(=O)c2ccccc2)c1)NCc1cccs1 | 1.83% | – |
| O=C(OCCN1C(=O)c2ccccc2C1=O)Oc1ccccc1 | 21.2% | – |
| CCC(=C/c1sc2ccc3ccccc3c2[n+]1C)/C=C1\Sc2ccc3ccccc3c2N1C | – | 39.8 µM (active) |
| O=C1Cc2cc(-c3csc(Nc4ccc(F)cc4)n3)ccc2N1 | -8.91% | – |
| O=C(COc1ccc(F)cc1Cl)Nc1ncn[nH]1 | 77.9% | – |
| COc1cccc(CN2Cc3cc(NC(=O)Cc4cccs4)ccc3OC(C)C2=O)c1OC (stereo unspecified) | -4.41% | – |
| COc1ccc(C(=O)NCCSc2ccccc2C)cc1 | 0% | – |
| O=C(OCC(=O)N1CCOCC1)c1ccc2ccccc2c1 | 198% | – |

| SMILES | activity change, negative = inhibition | Potency |
| --- | --- | --- |
| CCc1nnc(SCC(=O)Nc2ccccc2OC)n1-n1cccc1 | 0.0227% | – |
| Cc1ccc(-c2cn(CCC(N)=O)c(=O)cn2)cc1 | -22.8% | – |
| O=C(Cc1cccc(F)c1)NC1CCC(c2ccccc2)CC1 (stereo unspecified) | 21.6% | – |
| Cc1ccc(-c2cn3nc(N4CCCC(C(=O)NCCc5cccs5)C4)sc3n2)cc1 (stereo unspecified) | -18.5% | – |
| COc1ccccc1NS(=O)(=O)c1ccc2oc(SCCOc3ccccc3F)nc2c1 | -14% | – |
| CCOC(=O)c1cccc(NC(=O)C2=Cc3ccccc3OC=C2)c1 | -0.337% | – |
| CC1CCN(c2nc3ccccc3nc2C(C#N)S(=O)(=O)c2cccc(Cl)c2)CC1 (stereo unspecified) | – | 11.2 µM (active) |
| COc1cc(CNCCSc2nnnn2C)ccc1OCc1ccc(Cl)cc1Cl | – | 39.8 µM (active) |
| CCc1nnc2sc(-c3cccc(NC(=O)Cc4ccccc4)c3)nn12 | 9.63% | – |
| O=C1NC(=O)C(=Cc2cccc(C(F)(F)F)c2)S1 | -31.5% [at 57.4 µM] | – |
| Cc1ccccc1N/C(SCc1ccc(Cl)cc1)=C(/C#N)C(N)=O | – | 20 µM (active) |
| CN(c1ccccc1)S(=O)(=O)c1ccc(NC(=O)COc2ccccc2)cc1 | 36.6% | – |
| CC(C)C(=O)N1CCN(C(=O)c2cc3ccccc3n2C)CC1 | -28.6% | – |
| CCOc1ccc(C(C)NC(=O)Cn2c(=O)c3c(ncn3C)n(C)c2=O)cc1 (stereo unspecified) | 4.67% | – |
| CNCCC(F)(F)F | – | 15.8 µM (active) |
| CCC(=O)Oc1ccc2cc(-c3ccccc3)c(=O)oc2c1 | 20.5% | – |
| CCCOc1c(OC)cccc1C1CC(=O)Nc2c1c(C)nn2-c1ccc(OC)nn1 (stereo unspecified) | -23.2% | – |
| CCCCNC(=S)N/N=C1\CCCCc2ccccc21 | – | 31.6 µM (active) |
| Cc1nc(NC2CCCCC2)sc1C(=O)Nc1ccccc1 | -47.2% | – |
| Cc1ccc(-c2c3c(nc4sc5c(c24)CCC5)-c2cc(F)ccc2S(=O)(=O)C3)cc1 | 5.98% | – |
| O=C(NCCC(=O)N1CCn2nc(C(=O)O)cc2C1)c1ccc(F)cc1 | 4.72% | – |
| Cc1ccc(N/N=C/C=C/c2ccccc2)cc1Cl | – | 2.82 µM (active) |
| COc1ccc(N2CCN(c3nc(-c4ccccc4F)nc4ccccc34)CC2)cc1 | -11.4% | – |
| CCOC(=O)/C(=C/c1ccc(Cl)s1)c1nccn1C | -9.62% | – |
| COCCN1C(=O)[C@@H]2C[C@@H](CN2C(=O)Nc2ccccc2)Oc2ccccc21 | -7.35% [at 176 µM] | – |
